{"source": "PubChem BioAssay AID488809", "about": "(Broad Institute, 2010)", "assay": "cytotoxicity in NIH-3T3 fibroblasts, dose response, cytotoxicity control for antifungal drug resistance project, cell-based, Alamar Blue, fluconazole, dry powder (AID 488809)", "details": "NIH-3T3 fibroblasts + fluconazole, Alamar Blue viability, 48 h; series mostly up to 26 µM", "note": "Entries with a potency or affinity are not part of this list. Records with an inconclusive call do not appear. Active and inactive are the calls of the source. How the calls were made is not given here."}
{"smiles": "O=C(Cn1c2ccccc2c2nc3n(c(=O)c21)CCS3)NCCc1ccc(Cl)cc1", "values": [{"measurement": "outcome", "result": "inactive"}]}
{"smiles": "Cc1ccc(C(=O)N2CCN(c3ccnc4cc(Cl)ccc34)CC2)cc1", "values": [{"measurement": "outcome", "result": "inactive"}]}
{"smiles": "COC(=O)Cn1nc(-c2ccccc2)c2ccccc21", "values": [{"measurement": "outcome", "result": "inactive"}]}
{"smiles": "CCCNC(=O)Cn1nc(-c2ccccc2)c2ccccc21", "values": [{"measurement": "outcome", "result": "inactive"}]}
{"smiles": "O=C(Cn1c2ccccc2c2nc3n(c(=O)c21)CCCS3)c1ccc(F)cc1", "values": [{"measurement": "outcome", "result": "inactive"}]}
